Usually inhibition stands for the relative decrease from the control value, in per cent.

The target in assay [1] is Protein kinase C gamma type (Homo sapiens) (UniProt P05129). To be noted: at 1 µM.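 Note: each value is an averaged percent inhibition of the enzyme.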
The target of assay [2] is T1, Protein kinase C iota type (Homo sapiens) (UniProt P41743).
T1 sequence (whole entry): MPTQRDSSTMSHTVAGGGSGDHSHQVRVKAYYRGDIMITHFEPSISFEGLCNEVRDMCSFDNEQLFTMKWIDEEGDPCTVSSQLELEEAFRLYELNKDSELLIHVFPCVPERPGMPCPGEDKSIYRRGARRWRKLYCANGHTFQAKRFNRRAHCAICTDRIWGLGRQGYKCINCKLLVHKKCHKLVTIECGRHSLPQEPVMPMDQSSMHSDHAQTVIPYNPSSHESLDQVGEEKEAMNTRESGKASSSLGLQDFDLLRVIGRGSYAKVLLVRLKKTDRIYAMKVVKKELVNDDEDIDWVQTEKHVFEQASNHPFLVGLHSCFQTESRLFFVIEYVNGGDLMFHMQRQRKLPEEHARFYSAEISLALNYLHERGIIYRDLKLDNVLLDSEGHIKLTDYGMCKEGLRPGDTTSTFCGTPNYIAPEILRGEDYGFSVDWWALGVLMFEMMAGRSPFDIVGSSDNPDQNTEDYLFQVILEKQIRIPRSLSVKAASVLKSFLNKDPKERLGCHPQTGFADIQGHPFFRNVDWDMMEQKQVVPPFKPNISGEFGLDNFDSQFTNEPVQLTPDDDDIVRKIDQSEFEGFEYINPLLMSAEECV
To be noted: at 0.1 µM.

For assay [3], the target named is T1, Protein kinase C iota type (Homo sapiens). To be noted: at 1 µM.
For assay [4], the target named is Protein kinase C theta type (Homo sapiens) (UniProt Q04759). To be noted: at 0.1 µM.
For assay [5] the target is unchanged. The note with it: at 1 µM.
The target in assay [6] is Protein kinase C beta type (Homo sapiens) (UniProt P05771). To be noted: at 0.1 µM.
Assay [7] has the same target. The note with it: at 1 µM.
The target of assay [8] is T2, Serine/threonine-protein kinase D1 (Homo sapiens) (UniProt Q15139).
T2 sequence (whole entry): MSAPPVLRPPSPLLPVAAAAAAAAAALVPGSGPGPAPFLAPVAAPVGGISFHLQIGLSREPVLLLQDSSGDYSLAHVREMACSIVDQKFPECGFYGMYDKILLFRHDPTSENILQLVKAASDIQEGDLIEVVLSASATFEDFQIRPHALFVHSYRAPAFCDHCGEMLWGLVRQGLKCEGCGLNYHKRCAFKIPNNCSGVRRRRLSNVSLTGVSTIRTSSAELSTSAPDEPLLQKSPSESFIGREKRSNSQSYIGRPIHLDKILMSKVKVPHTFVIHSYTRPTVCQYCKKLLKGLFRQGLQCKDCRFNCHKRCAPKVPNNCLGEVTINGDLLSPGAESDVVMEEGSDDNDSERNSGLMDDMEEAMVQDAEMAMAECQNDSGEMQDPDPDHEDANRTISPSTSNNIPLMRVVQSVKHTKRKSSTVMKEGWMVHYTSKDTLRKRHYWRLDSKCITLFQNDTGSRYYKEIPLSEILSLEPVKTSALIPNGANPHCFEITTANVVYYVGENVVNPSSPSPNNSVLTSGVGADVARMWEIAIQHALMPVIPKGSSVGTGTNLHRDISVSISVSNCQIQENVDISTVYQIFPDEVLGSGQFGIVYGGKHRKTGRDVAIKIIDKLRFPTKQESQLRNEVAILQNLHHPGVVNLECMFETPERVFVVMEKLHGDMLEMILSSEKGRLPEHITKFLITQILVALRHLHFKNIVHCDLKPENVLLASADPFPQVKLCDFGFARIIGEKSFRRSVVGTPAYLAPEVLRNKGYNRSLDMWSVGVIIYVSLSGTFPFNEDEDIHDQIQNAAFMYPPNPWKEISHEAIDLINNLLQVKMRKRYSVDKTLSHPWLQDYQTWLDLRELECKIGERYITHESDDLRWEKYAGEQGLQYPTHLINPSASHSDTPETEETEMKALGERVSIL
To be noted: at 0.1 µM.

The target of assay [9] is T2, Serine/threonine-protein kinase D1 (Homo sapiens). The note with it: at 1 µM.
Assay [10] has as its target T3, Serine/threonine-protein kinase D2 (Homo sapiens) (UniProt Q9BZL6).
T3 sequence (whole entry): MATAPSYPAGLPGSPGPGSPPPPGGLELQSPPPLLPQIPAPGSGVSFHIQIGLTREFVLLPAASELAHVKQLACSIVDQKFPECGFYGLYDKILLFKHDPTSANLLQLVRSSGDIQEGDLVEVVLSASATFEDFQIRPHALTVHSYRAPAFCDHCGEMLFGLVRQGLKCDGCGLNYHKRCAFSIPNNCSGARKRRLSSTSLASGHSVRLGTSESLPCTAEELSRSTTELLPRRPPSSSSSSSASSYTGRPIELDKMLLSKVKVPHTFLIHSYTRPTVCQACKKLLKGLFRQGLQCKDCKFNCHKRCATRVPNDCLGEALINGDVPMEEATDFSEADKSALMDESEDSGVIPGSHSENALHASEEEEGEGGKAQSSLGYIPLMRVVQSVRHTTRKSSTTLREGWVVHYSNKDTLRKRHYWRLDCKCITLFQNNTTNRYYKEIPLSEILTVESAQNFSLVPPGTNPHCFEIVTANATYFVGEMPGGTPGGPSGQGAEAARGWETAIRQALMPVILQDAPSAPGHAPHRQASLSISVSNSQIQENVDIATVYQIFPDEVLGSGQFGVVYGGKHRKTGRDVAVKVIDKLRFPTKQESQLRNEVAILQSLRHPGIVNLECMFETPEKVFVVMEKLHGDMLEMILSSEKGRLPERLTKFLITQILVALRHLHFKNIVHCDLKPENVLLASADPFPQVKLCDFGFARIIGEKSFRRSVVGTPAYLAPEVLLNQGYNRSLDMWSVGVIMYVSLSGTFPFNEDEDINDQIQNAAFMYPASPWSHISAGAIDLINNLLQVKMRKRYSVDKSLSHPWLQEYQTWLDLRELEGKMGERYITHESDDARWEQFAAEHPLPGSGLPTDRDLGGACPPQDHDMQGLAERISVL
To be noted: at 0.1 µM.

Assay [11] addresses T3, Serine/threonine-protein kinase D2 (Homo sapiens). The note with it: at 1 µM.
The target in assay [12] is T4, Serine/threonine-protein kinase D3 (Homo sapiens) (UniProt O94806).
T4 sequence (whole entry): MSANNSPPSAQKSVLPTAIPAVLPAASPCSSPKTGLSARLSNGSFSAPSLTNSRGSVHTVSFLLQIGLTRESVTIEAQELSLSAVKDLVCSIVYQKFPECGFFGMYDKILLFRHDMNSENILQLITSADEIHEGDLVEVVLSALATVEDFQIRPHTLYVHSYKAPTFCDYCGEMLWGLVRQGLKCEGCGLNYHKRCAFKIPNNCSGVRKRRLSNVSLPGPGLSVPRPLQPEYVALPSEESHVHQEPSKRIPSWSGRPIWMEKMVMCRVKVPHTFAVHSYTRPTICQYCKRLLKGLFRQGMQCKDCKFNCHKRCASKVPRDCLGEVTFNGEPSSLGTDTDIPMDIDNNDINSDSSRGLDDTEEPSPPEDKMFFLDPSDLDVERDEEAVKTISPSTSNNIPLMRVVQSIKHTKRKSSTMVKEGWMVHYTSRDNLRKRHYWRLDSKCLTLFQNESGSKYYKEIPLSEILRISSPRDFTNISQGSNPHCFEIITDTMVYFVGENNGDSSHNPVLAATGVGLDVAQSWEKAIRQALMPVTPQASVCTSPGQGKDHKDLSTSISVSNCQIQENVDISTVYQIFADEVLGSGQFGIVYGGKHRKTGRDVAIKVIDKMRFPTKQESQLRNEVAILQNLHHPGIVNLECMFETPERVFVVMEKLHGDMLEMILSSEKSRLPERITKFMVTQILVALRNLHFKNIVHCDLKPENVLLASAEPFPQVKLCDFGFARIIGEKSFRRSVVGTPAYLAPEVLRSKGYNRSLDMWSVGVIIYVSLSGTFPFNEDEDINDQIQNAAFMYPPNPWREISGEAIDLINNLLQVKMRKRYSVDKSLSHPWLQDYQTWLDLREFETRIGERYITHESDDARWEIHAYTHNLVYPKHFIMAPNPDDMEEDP
To be noted: at 0.1 µM.

Assay [13] deals with T4, Serine/threonine-protein kinase D3 (Homo sapiens). The note with it: at 1 µM.
The target of assay [14] is T5, cGMP-dependent protein kinase 1 (Homo sapiens) (UniProt Q13976).
T5 sequence (whole entry): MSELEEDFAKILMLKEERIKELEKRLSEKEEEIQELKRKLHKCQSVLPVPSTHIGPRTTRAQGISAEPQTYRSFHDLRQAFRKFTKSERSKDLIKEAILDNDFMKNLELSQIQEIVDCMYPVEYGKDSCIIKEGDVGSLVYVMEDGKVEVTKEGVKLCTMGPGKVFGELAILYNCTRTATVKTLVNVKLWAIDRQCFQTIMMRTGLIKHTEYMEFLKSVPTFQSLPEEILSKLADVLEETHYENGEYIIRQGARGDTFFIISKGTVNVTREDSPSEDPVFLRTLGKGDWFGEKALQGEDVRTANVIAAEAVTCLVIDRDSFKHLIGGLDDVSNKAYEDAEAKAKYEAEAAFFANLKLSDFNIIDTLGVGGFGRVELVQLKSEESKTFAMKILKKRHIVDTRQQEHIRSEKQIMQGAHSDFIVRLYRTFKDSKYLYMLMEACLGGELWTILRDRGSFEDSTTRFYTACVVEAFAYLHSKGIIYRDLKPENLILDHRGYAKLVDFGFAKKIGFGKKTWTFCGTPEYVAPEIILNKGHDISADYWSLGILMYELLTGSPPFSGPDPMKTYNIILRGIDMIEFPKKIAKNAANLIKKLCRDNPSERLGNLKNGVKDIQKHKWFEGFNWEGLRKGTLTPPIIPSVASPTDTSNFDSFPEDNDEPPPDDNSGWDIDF
To be noted: at 0.1 µM.

The target in assay [15] is T5, cGMP-dependent protein kinase 1 (Homo sapiens). To be noted: at 1 µM.
Assay [16] addresses T6, cGMP-dependent protein kinase 2 (Homo sapiens) (UniProt Q13237).
T6 sequence (whole entry): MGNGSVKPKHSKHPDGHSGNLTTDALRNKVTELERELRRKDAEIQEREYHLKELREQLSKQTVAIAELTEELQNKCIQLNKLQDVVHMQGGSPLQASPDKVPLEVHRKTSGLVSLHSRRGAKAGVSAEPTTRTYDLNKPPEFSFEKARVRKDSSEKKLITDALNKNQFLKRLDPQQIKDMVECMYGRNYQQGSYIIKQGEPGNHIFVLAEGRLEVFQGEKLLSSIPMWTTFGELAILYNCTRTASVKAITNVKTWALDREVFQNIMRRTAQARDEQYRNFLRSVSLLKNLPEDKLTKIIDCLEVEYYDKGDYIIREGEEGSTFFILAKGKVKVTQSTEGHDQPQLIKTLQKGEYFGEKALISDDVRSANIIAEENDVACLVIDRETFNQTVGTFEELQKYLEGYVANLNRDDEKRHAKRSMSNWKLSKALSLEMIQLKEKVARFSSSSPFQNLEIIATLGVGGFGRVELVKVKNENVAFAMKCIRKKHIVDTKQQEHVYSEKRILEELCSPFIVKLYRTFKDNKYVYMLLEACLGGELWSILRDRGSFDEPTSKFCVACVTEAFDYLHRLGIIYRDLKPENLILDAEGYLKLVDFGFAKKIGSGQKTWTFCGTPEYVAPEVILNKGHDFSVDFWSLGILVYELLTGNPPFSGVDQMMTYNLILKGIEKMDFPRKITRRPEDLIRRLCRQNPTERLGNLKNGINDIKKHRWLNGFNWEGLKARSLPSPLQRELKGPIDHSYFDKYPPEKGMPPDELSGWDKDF
The note with it: at 0.1 µM.

Assay [17] deals with T6, cGMP-dependent protein kinase 2 (Homo sapiens). The note with it: at 1 µM.
Assay [18] concerns the target T7, cAMP-dependent protein kinase catalytic subunit PRKX (Homo sapiens) (UniProt P51817).
T7 sequence (whole entry): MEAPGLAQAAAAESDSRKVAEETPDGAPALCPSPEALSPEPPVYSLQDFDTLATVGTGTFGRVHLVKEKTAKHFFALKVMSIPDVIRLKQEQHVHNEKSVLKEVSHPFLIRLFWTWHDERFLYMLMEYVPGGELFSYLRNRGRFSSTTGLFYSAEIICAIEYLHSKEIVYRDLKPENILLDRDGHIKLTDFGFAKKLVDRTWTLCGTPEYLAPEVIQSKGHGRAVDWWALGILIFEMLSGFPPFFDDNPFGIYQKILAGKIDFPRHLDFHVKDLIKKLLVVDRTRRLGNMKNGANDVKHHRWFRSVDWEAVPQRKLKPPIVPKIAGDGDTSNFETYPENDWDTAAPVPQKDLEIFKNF
The note with it: at 0.1 µM.

The target of assay [19] is T7, cAMP-dependent protein kinase catalytic subunit PRKX (Homo sapiens). To be noted: at 1 µM.
Assay [20] deals with Rho-associated protein kinase 1 (Homo sapiens) (UniProt Q13464). To be noted: at 0.1 µM.
Rho-associated protein kinase 1 (Homo sapiens), sequence (Q13464 2-1354 limits assumed): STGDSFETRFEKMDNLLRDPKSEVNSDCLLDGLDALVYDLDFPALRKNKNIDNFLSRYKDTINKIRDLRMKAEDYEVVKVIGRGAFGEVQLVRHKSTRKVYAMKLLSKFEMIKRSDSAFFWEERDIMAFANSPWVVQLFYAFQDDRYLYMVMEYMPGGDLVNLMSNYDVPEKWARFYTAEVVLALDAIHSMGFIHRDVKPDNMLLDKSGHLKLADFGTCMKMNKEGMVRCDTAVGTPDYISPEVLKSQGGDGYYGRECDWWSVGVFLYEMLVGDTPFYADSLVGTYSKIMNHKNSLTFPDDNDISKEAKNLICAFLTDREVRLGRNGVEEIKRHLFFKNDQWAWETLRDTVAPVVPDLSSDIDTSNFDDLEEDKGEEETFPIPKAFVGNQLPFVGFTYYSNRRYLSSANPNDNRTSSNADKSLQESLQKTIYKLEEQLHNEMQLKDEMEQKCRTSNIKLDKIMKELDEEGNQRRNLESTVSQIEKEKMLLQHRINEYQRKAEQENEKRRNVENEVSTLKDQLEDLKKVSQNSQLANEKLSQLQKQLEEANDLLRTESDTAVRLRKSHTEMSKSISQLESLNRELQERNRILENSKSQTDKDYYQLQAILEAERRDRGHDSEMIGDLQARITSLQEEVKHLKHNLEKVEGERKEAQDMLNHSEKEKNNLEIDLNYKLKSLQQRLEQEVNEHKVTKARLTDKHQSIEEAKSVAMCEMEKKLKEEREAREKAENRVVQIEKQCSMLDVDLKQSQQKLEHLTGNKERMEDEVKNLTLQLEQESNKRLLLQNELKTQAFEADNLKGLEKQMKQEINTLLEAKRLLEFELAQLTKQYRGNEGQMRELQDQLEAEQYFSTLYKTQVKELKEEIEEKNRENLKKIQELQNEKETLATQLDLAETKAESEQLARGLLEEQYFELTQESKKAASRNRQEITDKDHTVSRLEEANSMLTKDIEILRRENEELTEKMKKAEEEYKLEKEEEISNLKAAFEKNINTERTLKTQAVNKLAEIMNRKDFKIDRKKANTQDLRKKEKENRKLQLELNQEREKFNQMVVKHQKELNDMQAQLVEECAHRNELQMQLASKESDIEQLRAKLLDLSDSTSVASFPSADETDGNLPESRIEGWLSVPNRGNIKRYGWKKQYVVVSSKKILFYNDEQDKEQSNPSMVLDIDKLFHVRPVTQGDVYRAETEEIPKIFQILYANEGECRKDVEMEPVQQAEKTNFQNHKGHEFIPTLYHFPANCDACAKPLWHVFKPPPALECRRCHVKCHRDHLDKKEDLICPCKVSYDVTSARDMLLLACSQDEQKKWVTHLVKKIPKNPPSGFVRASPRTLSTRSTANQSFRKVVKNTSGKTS

Protein kinase C beta type (Homo sapiens), sequence (P05771 2-671 limits assumed): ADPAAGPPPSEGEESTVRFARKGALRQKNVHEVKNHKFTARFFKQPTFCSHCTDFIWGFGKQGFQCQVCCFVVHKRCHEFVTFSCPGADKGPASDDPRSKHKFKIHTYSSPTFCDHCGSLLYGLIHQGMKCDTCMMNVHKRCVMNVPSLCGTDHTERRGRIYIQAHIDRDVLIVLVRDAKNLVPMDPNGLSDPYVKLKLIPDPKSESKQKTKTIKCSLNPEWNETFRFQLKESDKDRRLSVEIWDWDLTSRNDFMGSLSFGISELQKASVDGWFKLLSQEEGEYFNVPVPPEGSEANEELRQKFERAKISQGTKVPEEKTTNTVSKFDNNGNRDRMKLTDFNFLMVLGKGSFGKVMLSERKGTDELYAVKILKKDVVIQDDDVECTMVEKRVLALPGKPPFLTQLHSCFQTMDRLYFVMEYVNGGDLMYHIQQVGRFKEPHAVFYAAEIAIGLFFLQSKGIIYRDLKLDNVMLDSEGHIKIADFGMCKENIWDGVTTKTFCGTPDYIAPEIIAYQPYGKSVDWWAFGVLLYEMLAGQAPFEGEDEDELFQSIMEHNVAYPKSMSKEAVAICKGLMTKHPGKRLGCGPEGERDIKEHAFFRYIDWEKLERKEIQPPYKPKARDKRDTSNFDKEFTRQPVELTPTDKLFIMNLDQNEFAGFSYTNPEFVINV
Protein kinase C theta type (Homo sapiens), sequence (Q04759 whole entry, looked up): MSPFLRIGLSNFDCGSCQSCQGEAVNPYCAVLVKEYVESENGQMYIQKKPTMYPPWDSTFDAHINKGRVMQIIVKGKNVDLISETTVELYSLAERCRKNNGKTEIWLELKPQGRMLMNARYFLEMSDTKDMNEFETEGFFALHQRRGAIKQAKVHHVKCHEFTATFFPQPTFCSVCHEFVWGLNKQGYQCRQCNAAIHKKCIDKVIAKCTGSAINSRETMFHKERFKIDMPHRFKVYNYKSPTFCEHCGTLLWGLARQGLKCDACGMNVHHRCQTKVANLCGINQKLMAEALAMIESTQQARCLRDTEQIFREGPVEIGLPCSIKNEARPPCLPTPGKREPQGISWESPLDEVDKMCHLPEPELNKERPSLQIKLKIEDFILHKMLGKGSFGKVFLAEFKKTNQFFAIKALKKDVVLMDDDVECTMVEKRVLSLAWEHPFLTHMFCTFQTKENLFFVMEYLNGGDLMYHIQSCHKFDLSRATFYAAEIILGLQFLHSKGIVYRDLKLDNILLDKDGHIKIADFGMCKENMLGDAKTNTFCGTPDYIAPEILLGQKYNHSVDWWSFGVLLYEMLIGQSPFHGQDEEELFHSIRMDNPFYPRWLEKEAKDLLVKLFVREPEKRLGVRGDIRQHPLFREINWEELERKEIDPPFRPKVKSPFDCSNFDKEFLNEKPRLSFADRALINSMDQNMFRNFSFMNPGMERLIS

As for `COc1cccc(-n2ncc3c(N/N=C/c4ccc(C(=O)NCCN(C)C)cc4)ncnc32)c1`, the inhibition in assay [1] amounted to 4.05%; in [2], 2.38%; in assay [3] it was 10.3%; in assay [4], 1.61%; in assay [5], 1.46%; in assay [6], 1.88%. Moreover, the inhibition came out at 17.7% in [7]; 2.09% in assay [8]; 7.26% in [9]; 2.5% in assay [10]; 6.33% in assay [11]; 2.63% in assay [12]. Moreover, the inhibition came out at 4.71% in assay [13]; 2.79% in [14]; 1.97% in assay [15]; 4.28% in assay [16]; 20.5% in assay [17]; 1.32% in assay [18]. For the same compound, the inhibition in assay [19] is 5.04%; in assay [20], 3.7%.
Regarding `COC(=O)Nc1nc2ccc(Oc3ccc(NC(=O)Nc4cc(C(F)(F)F)ccc4F)cc3)cc2s1`, the inhibition is 0.59% in [1]; -0.25% in [2]; 0.66% in assay [3]; -0.27% in [4]; -1.1% in assay [5]; -0.19% in [6]. Further, the inhibition was -0.04% in [7]; 0.06% in assay [8]; 0.84% in assay [9]; -0.61% in [10]; 1.09% in assay [11]; 0.52% in [12]. Besides, the inhibition is 0.53% in assay [13]; 1.65% in assay [14]; 2.05% in assay [15]; 1.07% in assay [16]; 1.92% in assay [17]; 0.15% in assay [18]. Further, the results for the inhibition in assay [19] and in assay [20] were -0.17% and 0.74%, respectively.

The values above are taken from ChEMBL document CHEMBL1961873, “Compounds: GSK PKIS; Assays: Nanosyn kinase panel” (2012).
